From PubChem BioAssay (EPA / NIEHS)
More than one record can exist for a structure, and the calls need not agree. Calls of active or inactive are those of the source. How the source made its calls: active means hit-call score of the fitted dose curve at least 0.9, where 1 is the maximum; inactive means score below 0.9.

Key:
[1] = read-out: Macrophage colony-stimulating factor (MCSF), CSF1 (gene 1435); assay: BSK_hDFCGF_MCSF: BioMAP Diversity Plus: hDFCGF Assay for Macrophage colony-stimulating factor (MCSF) Biomarker Activity (AID 2283060); settings: primary human foreskin fibroblasts; actives raise or lower the signal
Procedure, shortened: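 fibroblasts (human foreskin, primary), 24 h post-dose; M-CSF by ELISA; bidirectional fit, DMSO = baseline.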

[2] = BSK_hDFCGF_SRB: Viability Assessment in the BioMAP Diversity Plus: hDFCGF Assay (AID 2283061); settings: primary human foreskin fibroblasts;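 further: cells exposed to compound for 24 h before the read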
Procedure, shortened: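 SRB-based viability read on primary human skin fibroblasts at 24 h: TCA fixation, 0.1% dye, 560 nm. Gain or loss of signal is fitted against the DMSO negative control.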

[3] = read-out: TIMP metallopeptidase inhibitor 1 (TIMP1), TIMP1 (gene 7076); assay: BSK_hDFCGF_TIMP1: BioMAP Diversity Plus: hDFCGF Assay for TIMP metallopeptidase inhibitor 1 (TIMP1) Biomarker Activity (AID 2283062); settings: primary human foreskin fibroblasts; actives raise or lower the signal
Procedure, shortened: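 Bidirectional curve fitting against DMSO baseline yielded this endpoint, based on ELISA detection of TIMP-1 in primary human foreskin fibroblasts exposed to compound for 24 h.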

[4] = read-out: Monokine induced gamma interferon (MIG), CXCL9 (gene 4283); assay: BSK_hDFCGF_MIG: BioMAP Diversity Plus: hDFCGF Assay for Monokine induced gamma interferon (MIG) Biomarker Activity (AID 2283063); settings: primary human foreskin fibroblasts; actives raise or lower the signal
Procedure, shortened: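 Endpoint derived by bidirectional fitting relative to DMSO; MIG quantified via ELISA in primary human foreskin fibroblasts harvested 24 h after dosing.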

[5] = read-out: Matrix Metallopeptidase 1 (MMP1), MMP1 (gene 4312); assay: BSK_hDFCGF_MMP1: BioMAP Diversity Plus: hDFCGF Assay for Matrix Metallopeptidase 1 (MMP1) Biomarker Activity (AID 2283064); settings: primary human foreskin fibroblasts; actives raise or lower the signal
Procedure, shortened: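 Primary human foreskin fibroblasts exposed to chemicals for 24 h; MMP1 measured by ELISA. Cytotoxicity tracked by SRB staining in parallel cultures; bidirectional fit relative to DMSO.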

[6] = read-out: Vascular cell adhesion molecule 1 (VCAM1), VCAM1 (gene 7412); assay: BSK_hDFCGF_VCAM1: BioMAP Diversity Plus: hDFCGF Assay for Vascular cell adhesion molecule 1 (VCAM1) Biomarker Activity (AID 2283065); settings: primary human foreskin fibroblasts; actives raise or lower the signal;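 on AC50: VCAM-1 protein level quantified by ELISA after 24 h chemical exposure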
Procedure, shortened: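 Measured after 24 h chemical treatment of primary human skin fibroblasts, VCAM-1 was detected by ELISA and concentration-response analysed in both directions versus DMSO vehicle.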

[7] = read-out: Plasminogen activator inhibitor-1 (PAI1), SERPINE1 (gene 5054); assay: BSK_hDFCGF_PAI1: BioMAP Diversity Plus: hDFCGF Assay for Plasminogen activator inhibitor-1 (PAI1) Biomarker Activity (AID 2283066); settings: primary human foreskin fibroblasts; actives raise or lower the signal
Procedure, shortened: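 PAI-1 levels, determined by ELISA, served as the endpoint in human foreskin fibroblast cultures exposed to compound for 24 h, with DMSO as baseline.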

[8] = read-out: Intercellular Adhesion Molecule 1 (ICAM1), ICAM1 (gene 3383); assay: BSK_KF3CT_ICAM1: BioMAP Diversity Plus: KF3CT Assay for Intercellular Adhesion Molecule 1 (ICAM1) Biomarker Activity (AID 2283067); settings: primary human keratinocytes with fibroblasts; actives raise or lower the signal
Procedure, shortened: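 Bidirectional curve fitting against a DMSO baseline was applied to ICAM-1 ELISA signal from primary human skin co-cultures harvested 24 h after treatment, with SRB staining of parallel wells for overt cytotoxicity.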

[9] = read-out: Interferon-gamma inducible Protein 10 (IP10), CXCL10 (gene 3627); assay: BSK_KF3CT_IP10: BioMAP Diversity Plus: KF3CT Assay for Interferon-gamma inducible Protein 10 (IP10) Biomarker Activity (AID 2283068); settings: primary human keratinocytes with fibroblasts; actives raise or lower the signal
Procedure, shortened: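 Human keratinocyte plus foreskin fibroblast primary co-culture exposed to test chemical for 24 h; IP-10 measured by ELISA. Concentration-response fitted bidirectionally against DMSO control as baseline.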

[10] = BSK_KF3CT_SRB: Viability Assessment in the BioMAP Diversity Plus: KF3CT Assay (AID 2283069); settings: primary human keratinocytes with fibroblasts;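 further: total protein by sulforhodamine B staining as a cytotoxicity measure; read 24 h after compound addition; fitted for both signal gain and loss against DMSO baseline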
Procedure, shortened: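 Human keratinocyte and foreskin fibroblast co-culture exposed to chemical for 24 h. Total protein measured in parallel cultures by 0.1% sulforhodamine B staining after 10% TCA fixation, read at 560 nm; bidirectional fit relative to DMSO.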

[11] = read-out: Interleukin-1 alpha (IL1a), IL1A (gene 3552); assay: BSK_KF3CT_IL1a: BioMAP Diversity Plus: KF3CT Assay for Interleukin-1 alpha (IL1a) Biomarker Activity (AID 2283070); settings: primary human keratinocytes with fibroblasts; actives raise or lower the signal
Procedure, shortened: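 Primary human keratinocyte plus foreskin fibroblast co-culture, dosed and measured at 24 h in 96-well plates. IL-1a level quantified by ELISA; bidirectional fit relative to DMSO.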

[12] = read-out: TIMP metallopeptidase inhibitor 2 (TIMP2), TIMP2 (gene 7077); assay: BSK_KF3CT_TIMP2: BioMAP Diversity Plus: KF3CT Assay for TIMP metallopeptidase inhibitor 2 (TIMP2) Biomarker Activity (AID 2283071); settings: primary human keratinocytes with fibroblasts; actives raise or lower the signal
Procedure, shortened: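 Keratinocyte–fibroblast co-culture, 24 h exposure; TIMP-2 ELISA, DMSO-normalised bidirectional fit. Parallel SRB (0.1%, TCA-fixed, 560 nm) total-protein staining gauges cytotoxicity.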

[13] = read-out: Transforming growth factor beta 1 (TGFb1), TGFB1 (gene 7040); assay: BSK_KF3CT_TGFb1: BioMAP Diversity Plus: KF3CT Assay for Transforming growth factor beta 1 (TGFb1) Biomarker Activity (AID 2283072); settings: primary human keratinocytes with fibroblasts; actives raise or lower the signal
Procedure, shortened: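 Signal changes in either direction, relative to DMSO, define activity here. TGF-b1 is read by ELISA from a human keratinocyte-fibroblast co-culture 24 h post-dose.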

[14] = read-out: C-C motif chemokine 2 (Homo sapiens) (UniProt P13500); assay: BSK_KF3CT_MCP1: BioMAP Diversity Plus: KF3CT Assay for Monocyte Chemoattractant Protein 1 (MCP1/CCL2) Biomarker Activity (AID 2283073); settings: primary human keratinocytes with fibroblasts; actives raise or lower the signal
Procedure, shortened: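 Biomarker MCP-1 is measured by ELISA in primary human keratinocytes co-cultured with foreskin fibroblasts, 24 h after chemical treatment; DMSO serves as the negative control and activity baseline.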

[15] = read-out: Matrix Metallopeptidase 9 (MMP9), MMP9 (gene 4318); assay: BSK_KF3CT_MMP9: BioMAP Diversity Plus: KF3CT Assay for Matrix Metallopeptidase 9 (MMP9) Biomarker Activity (AID 2283074); settings: primary human keratinocytes with fibroblasts; actives raise or lower the signal;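 on AC50: MMP9 protein level quantified by ELISA in the co-culture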
Procedure, shortened: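 Human keratinocyte and foreskin fibroblast co-culture exposed to chemicals for 24 h; MMP9 biomarker measured by ELISA, bidirectional fitting relative to DMSO; cytotoxicity tracked by SRB total protein staining in parallel cultures.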

[16] = read-out: urokinase plasminogen activator (uPA), PLAU (gene 5328); assay: BSK_KF3CT_uPA: BioMAP Diversity Plus: KF3CT Assay for urokinase plasminogen activator (uPA) Biomarker Activity (AID 2283075); settings: primary human keratinocytes with fibroblasts; actives raise or lower the signal
Procedure, shortened: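 Primary human keratinocyte/foreskin fibroblast co-culture exposed to chemical; uPA measured by ELISA at 24 h. Bidirectional fit versus DMSO, with parallel SRB total-protein staining for cytotoxicity.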

[17] = read-out: E-selectin (Homo sapiens) (UniProt P16581); assay: BSK_LPS_Eselectin: BioMAP Diversity Plus: LPS Assay for Eselectin Biomarker Activity (AID 2283077); settings: primary human HUVEC with PBMC; actives raise or lower the signal
Procedure, shortened: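 Dose chemical onto LPS-driven HUVEC/PBMC co-culture; after 24 h, run ELISA for E-selectin; fit up- and down-going responses relative to DMSO control.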

[18] = read-out: Interleukin-8 (IL8), CXCL8 (gene 3576); assay: BSK_LPS_IL8: BioMAP Diversity Plus: LPS Assay for Interleukin-8 (IL8) Biomarker Activity (AID 2283078); settings: primary human HUVEC with PBMC; actives raise or lower the signal
Procedure, shortened: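 In this LPS system, chemical-treated human umbilical vein endothelium/PBMC co-cultures were harvested at 24 h for IL-8 ELISA.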

[19] = BSK_LPS_SRB: Viability Assessment in the BioMAP Diversity Plus: LPS Assay (AID 2283079); settings: primary human HUVEC with PBMC;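 further: total protein by sulforhodamine B absorbance as a cytotoxicity measure; measured one day after compound addition; fitted in both directions against DMSO so loss or gain of signal counts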
Procedure, shortened: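 Cytotoxicity endpoint in human endothelial–PBMC co-culture: 24 h exposure, then SRB (0.1%) staining, 560 nm read.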

Measured: AC50

Sequence of E-selectin (Homo sapiens) (P16581 whole entry, looked up): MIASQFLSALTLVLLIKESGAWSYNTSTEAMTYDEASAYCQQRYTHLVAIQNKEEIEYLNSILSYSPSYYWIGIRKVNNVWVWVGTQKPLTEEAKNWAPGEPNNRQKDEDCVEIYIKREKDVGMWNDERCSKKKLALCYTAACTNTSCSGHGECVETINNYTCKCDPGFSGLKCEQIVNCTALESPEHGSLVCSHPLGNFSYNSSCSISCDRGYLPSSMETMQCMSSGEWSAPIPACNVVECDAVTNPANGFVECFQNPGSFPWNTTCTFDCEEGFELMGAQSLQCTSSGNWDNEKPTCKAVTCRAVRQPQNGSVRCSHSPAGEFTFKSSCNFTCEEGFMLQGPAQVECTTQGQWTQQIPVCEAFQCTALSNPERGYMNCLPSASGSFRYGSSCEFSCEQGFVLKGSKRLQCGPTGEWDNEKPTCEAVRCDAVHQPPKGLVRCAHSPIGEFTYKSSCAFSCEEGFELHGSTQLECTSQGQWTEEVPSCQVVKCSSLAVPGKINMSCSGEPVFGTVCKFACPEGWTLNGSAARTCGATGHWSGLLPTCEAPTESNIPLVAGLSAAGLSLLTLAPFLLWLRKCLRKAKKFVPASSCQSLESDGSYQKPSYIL

COC(OC)(C(=O)c1ccccc1)c1ccccc1
active: [18] 0.016 µM
inactive: all other assays above

CC/C=C\C/C=C\C/C=C\CCCCCCCC(=O)OC
active: [1] 8.71 µM | [2] 6.53 µM | [3] 10.7 µM | [4] 11.1 µM | [5] 12.3 µM | [6] 8.22 µM | [7] 6.64 µM | [8] 12.3 µM | [9] 20 µM | [10] 20 µM | [11] 12.2 µM | [12] 7.17 µM | [13] 6.41 µM | [14] 5.29 µM | [15] 12.2 µM | [16] 20 µM | [17] 30.1 µM | [18] 29 µM | [19] 27.8 µM

CCN1CN(CC)CN(CC)C1
inactive: all assays above

Oc1c(Cl)cc(Cl)c(Cl)c1Cl
inactive: [1] | [4] | [5] | [10] | [11] | [16] | [18]
active: [2] 28.7 µM | [3] 32.1 µM | [6] 23.3 µM | [7] 24.6 µM | [8] 20 µM | [9] 20 µM | [12] 11.4 µM | [13] 20 µM | [14] 20 µM | [15] 20 µM | [17] 30.7 µM | [19] 20 µM

C=CC(=O)OCCCCCCCC(C)C
active: [1] 20 µM | [2] 25.6 µM | [4] 20 µM | [6] 12.3 µM | [7] 5.93 µM
inactive: all other assays above

O=C(O)C(F)(F)C(F)(F)C(F)(F)C(F)(F)C(=O)O
inactive: [1] | [2] | [3] | [4] | [5] | [6] | [7] | [8] | [9] | [10] | [11] | [12] | [14] | [15] | [16] | [17] | [18] | [19]
active: [18] 30 µM

C=CCCCCCCCCC=O
inactive: all assays above

CC/C=C\CCOC(=O)c1ccccc1O
inactive: [14] | [15]
active: [1] 13.1 µM | [2] 13.7 µM | [3] 12.4 µM | [4] 20 µM | [5] 13.3 µM | [6] 14.9 µM | [7] 11.6 µM | [8] 20 µM | [9] 31 µM | [10] 28.8 µM | [11] 30.2 µM | [12] 14.7 µM | [13] 14.5 µM | [16] 29.8 µM | [17] 38.1 µM | [18] 33.5 µM | [19] 30.7 µM

COc1ccc(C(=O)c2ccccc2)c(O)c1
active: [15] 20 µM
inactive: all other assays above

CC=C(C)C(C)=O
active: [6] 6.7 µM
inactive: all other assays above

C1CNCCN1
inactive: all assays above

CCOC(=O)C1=NOC(c2ccccc2)(c2ccccc2)C1
active: [13] 0.113 µM
inactive: all other assays above

CC(C)C(=O)OCCc1ccccc1
not listed: [13]
inactive: all other assays above

CCCCC1C(=O)N(c2ccccc2)N(c2ccccc2)C1=O
inactive: all assays above
